Laboratory results from PubChem BioAssay AID372 (MTDP, 2006).
Among all 100,000 compounds or so, about 770 (0.77%) were called active. What follows is part of a selection rich in actives, with near analogues and random picks from the rest. Values without a mark were called inactive. Rule as the data show it: active = inhibition above about 50%; inactive = the rest.

target: Gag-Pol polyprotein (Human immunodeficiency virus type 1 group M subtype B (isolate HXB2)) (UniProt P04585); assay: RNase H inhibition, HIV 1 Gag Pol polyprotein, FRET biochemical assay, screening (AID 372); conditions: HIV-1 RT RNase H, FRET RNA/DNA substrate fluorescence; at 10 µM; active compounds read high

Q: With `COc1ccccc1CC(=O)Nc1ccc(Br)cc1` as the molecule, how does the inhibition read?
A: 38%

Q: With `Cc1cccc(N2C(=O)c3ccc(-c4nc5ccccc5c(=O)o4)cc3C2=O)c1C` as the molecule, how does the inhibition read?
A: 10%

Q: `O=C(Nc1ccc([N+](=O)[O-])cc1)c1ccc(-c2ccc(Cl)c(Cl)c2)o1` was tested. Which inhibition did it give?
A: 50% (active)

Q: For `Cc1ccc(-c2ccccc2)n1-c1cccc2cccnc12`, which inhibition is on record?
A: 7%

Q: Which inhibition does the source give for `C=CCN(c1ccccc1C(=O)O)S(=O)(=O)/C=C/c1ccccc1` here?
A: 6%

Q: For `Clc1ccc(Oc2sc(Nc3cccc(Cl)c3)nc2-c2ccccc2)cc1`, which inhibition is on record?
A: 21%

Q: With `c1cc2ccc3ccc(CN4CCOCC4)c4ccc(c1)c2c34` as the molecule, how does the inhibition read?
A: 0%

Q: For `O=Cc1ccc(OCc2ccc([N+](=O)[O-])cc2)cc1`, which inhibition is on record?
A: 16%

Q: `CCOC(=O)c1c(NC(=S)Nc2ccccc2)sc2c1CCCCC2` was tested. Which inhibition did it give?
A: 28%

Q: With `Cc1cc2nn(-c3ccccc3)nc2cc1NC(=O)c1ccc(Cl)cc1Cl` as the molecule, how does the inhibition read?
A: 41%

Q: With `Cc1ccc(N2C(=O)c3cccnc3C2=O)cc1C` as the molecule, how does the inhibition read?
A: 50% (active)

Q: With `Cc1ccc(C(=O)OCC(=O)c2ccc(Br)cc2)cc1[N+](=O)[O-]` as the molecule, how does the inhibition read?
A: 0%

Q: Which inhibition does the source give for `O=C1NC(=S)NC(=O)C1=Cc1ccc(OCc2ccccc2Cl)cc1` here?
A: 35%

Q: Which inhibition does the source give for `Cc1cc(C)c2oc(-c3ccc(NC(=O)/C=C/c4cccc([N+](=O)[O-])c4)cc3)nc2c1` here?
A: 16%

Q: Which inhibition does the source give for `COc1ccc([N+](=O)[O-])cc1N(CC(O)CN1CCCCC1)S(=O)(=O)c1ccc(C)cc1` (centres undefined) here?
A: 12%

Q: `O=C(NC(=S)Nc1cccc(-c2nc3cc(Cl)ccc3o2)c1)c1ccc(Br)cc1` was tested. Which inhibition did it give?
A: 9%

Q: With `CCSc1nnc(NC(=O)c2cnccn2)s1` as the molecule, how does the inhibition read?
A: 57% (active)

Q: With `Cc1ccc(-c2nc3ccccc3o2)cc1NC(=O)COc1ccc(Cl)cc1` as the molecule, how does the inhibition read?
A: 9%

Q: Which inhibition does the source give for `O=C1NC(=Nc2cccc(Cl)c2Cl)S/C1=C\c1ccc(O)c(O)c1` here?
A: 89% (active)

Q: Which inhibition does the source give for `O=C(CCc1ccccc1)Nc1cc(C(=O)O)cc(C(=O)O)c1` here?
A: 36%

Q: How did the inhibition turn out when `CC1=NN(c2ccc(S(N)(=O)=O)cc2)C(=O)/C1=C\c1ccc(-c2cc([N+](=O)[O-])ccc2C)o1` was run?
A: 42%

Q: Which inhibition does the source give for `Cc1cc(C)cc(N2C(=O)NC(=O)/C(=C\c3c(C)n(C)c4ccccc34)C2=O)c1` here?
A: 12%

Q: With `CCOC(=O)c1c(NC(=O)c2cc(-c3ccc(OC)cc3)nc3ccccc23)sc2c1CCCCC2` as the molecule, how does the inhibition read?
A: 5%

Q: With `COc1ccc(N2N=C(c3ccc(C)cc3)CC2c2cccs2)cc1` (centres undefined) as the molecule, how does the inhibition read?
A: 6%

Q: `OCCNc1nc(-c2ccccc2Cl)nc2ccccc12` was tested. Which inhibition did it give?
A: 0%

Q: Which inhibition does the source give for `Cc1ccc(S(=O)(=O)/N=C/c2ccc(F)cc2)cc1` here?
A: 0%

Q: Which inhibition does the source give for `O=C1c2ccc(Oc3ccc([N+](=O)[O-])cc3)cc2C(=O)N1c1nc2ccccc2s1` here?
A: 11%

Q: With `CC(=O)N1c2ccccc2NC2=C(C(=O)CC(c3ccccc3)C2)C1c1cccnc1` (centres undefined) as the molecule, how does the inhibition read?
A: 7%

Q: How did the inhibition turn out when `COc1cc(OC)cc(C(=O)Nc2ccc3oc(-c4ccc(I)cc4)nc3c2)c1` was run?
A: 16%

Q: Which inhibition does the source give for `O=c1c(N=Nc2ccc(Br)cc2)c(O)n(-c2ccccc2)c(=O)n1-c1ccccc1` here?
A: 17%

Q: `O=C(Nc1ccc2nn(-c3ccc(F)cc3)nc2c1)c1ccc([N+](=O)[O-])cc1` was tested. Which inhibition did it give?
A: 16%

Q: With `N#CC1=C(SCC(=O)Nc2ccccc2)NC(=O)CC1c1ccco1` (centres undefined) as the molecule, how does the inhibition read?
A: 7%

Q: `CC(C)c1ccc(/C=C2/C(=O)NN(c3ccccc3)C2=O)cc1` was tested. Which inhibition did it give?
A: 4%

Q: With `Cc1ccc(S(=O)(=O)N/N=C/c2ccc(C(=O)O)cc2)cc1` as the molecule, how does the inhibition read?
A: 0%

Q: Which inhibition does the source give for `Cc1ccc(OCCOc2ccc(Cl)cc2/C=C2\SC(=S)NC2=O)c(C)c1` here?
A: 43%

Q: With `Cc1ccc2nc(-c3cccc(NC(=O)c4ccc5ccccc5c4)c3)oc2c1` as the molecule, how does the inhibition read?
A: 38%

Q: With `O=C1OC(c2ccccc2)=C/C1=C\c1c(Cl)cccc1Cl` as the molecule, how does the inhibition read?
A: 50% (active)

Q: With `Cc1ccc2oc(-c3cccc(NC(=O)Cc4ccc(Cl)cc4)c3)nc2c1` as the molecule, how does the inhibition read?
A: 42%

Q: How did the inhibition turn out when `O=C(Nc1ccc(Cl)c(-c2nc3ncccc3o2)c1)c1ccc(Cl)cc1Cl` was run?
A: 6%

Q: How did the inhibition turn out when `O=C1NC(=O)N(Cc2ccco2)C(=O)/C1=C\c1ccc(-c2ccc(C(=O)O)cc2)o1` was run?
A: 35%

Q: For `O=C(Nc1ccc2oc(-c3ccc(Cl)c(Cl)c3)nc2c1)c1ccc(F)cc1`, which inhibition is on record?
A: 60% (active)

Q: For `Oc1ccc(N=Cc2ccc(O)c(O)c2)cc1`, which inhibition is on record?
A: 70% (active)

Q: With `CCc1ccccc1N/C=C(\C#N)c1nc(-c2ccc(Cl)cc2)cs1` as the molecule, how does the inhibition read?
A: 8%

Q: Which inhibition does the source give for `N#Cc1ccccc1COc1ccc(/C=C2/SC(=S)NC2=O)cc1Br` here?
A: 52% (active)

Q: `Cc1ccc(S(=O)(=O)/N=C2/C=C(Sc3nnnn3-c3ccccc3)C(=O)c3ccccc32)cc1` was tested. Which inhibition did it give?
A: 43%

Q: `CC(C)(C)c1nnc(-c2cccc([N+](=O)[O-])c2)o1` was tested. Which inhibition did it give?
A: 8%

Q: For `O=c1oc2ccc(O)c(-c3ccccc3Cl)c2s1`, which inhibition is on record?
A: 2%

Q: `COc1cc(C(=O)NN2C(=O)/C(=C/c3ccc(OC)c(OC)c3)SC2=S)ccc1O` was tested. Which inhibition did it give?
A: 61% (active)

Q: `O=C(N/N=C\c1ccc(OC(=O)c2ccc(Br)cc2)cc1)c1ccc(Br)cc1` was tested. Which inhibition did it give?
A: 14%
